In PubChem BioAssay (NCATS):
Results filed as inconclusive are left out. Calls of active or inactive are those of the source. Calls come from the whole dose curve; as a rule, active = well fitted cell-killing curve with a large enough effect; inconclusive = small, poorly fitted or top-dose-only effect, or effect the other way; inactive = flat fitted curve, though single readings scatter.

Tests used:
Assay in all cases: Primary qHTS to identify gynecologic anti-cancer compounds using libraries of approved drugs and bioactive compounds (AID 1345084); note: nearly all actives have a fitted effect of over 55% in size
C33A = settings: Gynecologic cancer cell panel viability, ATPlite luminescence, 48 h; series mostly up to 57.5 µM
How it was run: (§1)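 Measured: luminescence after ATPlite addition (15 min, RT). Exposure: 48 h, 37 C, 5% CO2.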

CAOV3 = settings: Gynecologic cancer cell panel viability, ATPlite luminescence, 48 h; series mostly up to 57.5 µM
How it was run: as §1

CASKI = settings: Gynecologic cancer cell panel viability, ATPlite luminescence, 48 h; series mostly up to 57.5 µM
How it was run: as §1

Es-2 = settings: Gynecologic cancer cell panel viability, ATPlite luminescence, 48 h; series mostly up to 57.5 µM
How it was run: as §1

HeLa = settings: Gynecologic cancer cell panel viability, ATPlite luminescence, 48 h; series mostly up to 57.5 µM
How it was run: as §1

Hek293T = settings: Gynecologic cancer cell panel viability, ATPlite luminescence, 48 h, control line for the selectivity index; series mostly up to 57.5 µM
How it was run: as §1

JEG-3 = settings: Gynecologic cancer cell panel viability, ATPlite luminescence, 48 h; series mostly up to 57.5 µM
How it was run: as §1

OV90 = settings: Gynecologic cancer cell panel viability, ATPlite luminescence, 48 h; series mostly up to 57.5 µM
How it was run: as §1

PA-1 = settings: Gynecologic cancer cell panel viability, ATPlite luminescence, 48 h; series mostly up to 57.5 µM
How it was run: as §1

SKOV3 = settings: Gynecologic cancer cell panel viability, ATPlite luminescence, 48 h; series mostly up to 57.5 µM
How it was run: as §1

Tov-21-G = settings: Gynecologic cancer cell panel viability, ATPlite luminescence, 48 h; series mostly up to 57.5 µM
How it was run: as §1

Tov112D = settings: Gynecologic cancer cell panel viability, ATPlite luminescence, 48 h; series mostly up to 57.5 µM
How it was run: as §1
% is set by controls: 0 for no effect and ±100 for the full control effect.

CC(C)C(C#N)O[C@@H]1O[C@H](CO[C@@H]2O[C@@H](C)[C@H](O)[C@@H](O)[C@H]2O)[C@@H](O)[C@H](O)[C@H]1O (some centres not stated)
inactive: Potency (C33A) | Potency (CAOV3) | Potency (CASKI) | Potency (Es-2) | Potency (HeLa) | Potency (Hek293T) | Potency (JEG-3) | Potency (OV90) | Potency (PA-1) | Potency (SKOV3) | Potency (Tov-21-G) | Potency (Tov112D)

CC1CCC2(CO)C(C(=O)O)=CCCC2C1(C)CCc1ccoc1 (configuration not stated)
inactive: Potency (C33A) | Potency (CAOV3) | Potency (CASKI) | Potency (Es-2) | Potency (HeLa) | Potency (Hek293T) | Potency (JEG-3) | Potency (OV90) | Potency (PA-1) | Potency (SKOV3) | Potency (Tov-21-G) | Potency (Tov112D)

C=CC1(C)C=C2C(=O)OC(=O)C3=C(CCCC3(C)C)C2(O)CC1 (configuration not stated)
inactive: Potency (C33A) | Potency (CAOV3) | Potency (CASKI) | Potency (Es-2) | Potency (HeLa) | Potency (Hek293T) | Potency (JEG-3) | Potency (OV90) | Potency (PA-1) | Potency (SKOV3) | Potency (Tov-21-G) | Potency (Tov112D)

O=C(O)Cc1ccc2oc(-c3ccc(NC(=O)/C=C/c4ccc(Br)cc4)c(F)c3)nc2c1
inactive: Potency (C33A) | Potency (CAOV3) | Potency (CASKI) | Potency (Es-2) | Potency (HeLa) | Potency (Hek293T) | Potency (JEG-3) | Potency (OV90) | Potency (PA-1) | Potency (SKOV3) | Potency (Tov-21-G) | Potency (Tov112D)

O=C1CSc2ccccc2N1Cc1cccc(C(F)(F)F)c1
inactive: Potency (C33A) | Potency (CAOV3) | Potency (CASKI) | Potency (Es-2) | Potency (HeLa) | Potency (Hek293T) | Potency (JEG-3) | Potency (OV90) | Potency (PA-1) | Potency (SKOV3) | Potency (Tov-21-G) | Potency (Tov112D)

CC(C)=CCC[C@](C)(O[C@@H]1O[C@H](CO)[C@@H](O)[C@H](O)[C@H]1O)[C@H]1CC[C@]2(C)[C@@H]1[C@H](O)CC1[C@@]3(C)CC[C@H](O)C(C)(C)C3[C@@H](O[C@@H]3O[C@H](CO)[C@@H](O)[C@H](O)[C@H]3O)C[C@]12C (some centres not stated)
inactive: Potency (C33A) | Potency (CAOV3) | Potency (CASKI) | Potency (Es-2) | Potency (HeLa) | Potency (Hek293T) | Potency (JEG-3) | Potency (OV90) | Potency (PA-1) | Potency (SKOV3) | Potency (Tov-21-G) | Potency (Tov112D)

CC1CC(C(O)C(C)(C)O)OC2CC3(C)C4(C)CCC5C(C)(C)C(=O)CCC5(C)C4CCC3(O)C12O (configuration not stated)
inactive: Potency (C33A) | Potency (CAOV3) | Potency (CASKI) | Potency (Es-2) | Potency (HeLa) | Potency (Hek293T) | Potency (JEG-3) | Potency (OV90) | Potency (PA-1) | Potency (SKOV3) | Potency (Tov-21-G) | Potency (Tov112D)

CC1(C)CC[C@]2(C(=O)OC3OC(CO)C(O)C(O)C3O)CC[C@]3(C)C(=CCC4[C@@]5(C)CC[C@H](OC6OC(C(=O)O)C(O)C(OC7OC(CO)C(O)C(O)C7O)C6O)C(C)(C)C5CC[C@]43C)C2C1 (some centres not stated)
inactive: activity change, negative = cytotoxicity (C33A) 0.815% [at 11.6 µM] | activity change, negative = cytotoxicity (CAOV3) -9.9% [at 11.6 µM] | activity change, negative = cytotoxicity (CASKI) 5.34% [at 11.6 µM] | activity change, negative = cytotoxicity (Es-2) -1.41% [at 11.6 µM] | activity change, negative = cytotoxicity (HeLa) 2% [at 11.6 µM] | activity change, negative = cytotoxicity (Hek293T) 0.993% [at 11.6 µM] | activity change, negative = cytotoxicity (JEG-3) 1.51% [at 11.6 µM] | activity change, negative = cytotoxicity (OV90) 9.69% [at 11.6 µM] | activity change, negative = cytotoxicity (PA-1) 4.28% [at 11.6 µM] | activity change, negative = cytotoxicity (SKOV3) -1.26% [at 11.6 µM] | activity change, negative = cytotoxicity (Tov-21-G) -2.48% [at 11.6 µM] | activity change, negative = cytotoxicity (Tov112D) 6.25% [at 11.6 µM]

C[C@H](NC(=O)CCc1nc2ccccc2c(=O)[nH]1)c1ccccc1
inactive: Potency (C33A) | Potency (CAOV3) | Potency (CASKI) | Potency (Es-2) | Potency (HeLa) | Potency (Hek293T) | Potency (JEG-3) | Potency (OV90) | Potency (PA-1) | Potency (SKOV3) | Potency (Tov-21-G) | Potency (Tov112D)

C[C@@H]1CC[C@]2(C(=O)O[C@@H]3O[C@H](CO)[C@@H](O)[C@H](O)[C@H]3O)CC[C@]3(C)C(=CCC4[C@@]5(C)C[C@@H](O)[C@H](O)[C@@](C)(C(=O)O[C@H]6[C@H](O)C[C@@]7(C)C(CC[C@]8(C)C7CC=C7[C@H]9[C@](C(=O)O[C@@H]%10O[C@H](CO)[C@@H](O)[C@H](O)[C@H]%10O)(CC[C@@H](C)[C@@]9(C)O)CC[C@]78C)[C@@]6(CO)C(=O)O)C5CC[C@]43C)[C@@H]2[C@]1(C)O (some centres not stated)
inactive: activity change, negative = cytotoxicity (C33A) 2.44% [at 6.55 µM] | activity change, negative = cytotoxicity (CAOV3) 6.22% [at 6.55 µM] | activity change, negative = cytotoxicity (CASKI) 11.5% [at 6.55 µM] | activity change, negative = cytotoxicity (Es-2) -0.958% [at 6.55 µM] | activity change, negative = cytotoxicity (HeLa) -3.59% [at 6.55 µM] | activity change, negative = cytotoxicity (Hek293T) 2.04% [at 6.55 µM] | activity change, negative = cytotoxicity (JEG-3) -2.9% [at 6.55 µM] | activity change, negative = cytotoxicity (OV90) -0.495% [at 6.55 µM] | activity change, negative = cytotoxicity (PA-1) 8.04% [at 6.55 µM] | activity change, negative = cytotoxicity (SKOV3) 17.7% [at 6.55 µM] | activity change, negative = cytotoxicity (Tov-21-G) 0.548% [at 6.55 µM] | activity change, negative = cytotoxicity (Tov112D) 3.01% [at 6.55 µM]

CC(C)(O)/C=C/C1=CC(=O)[C@@](C)(O)C[C@H]1O
inactive: Potency (C33A) | Potency (CAOV3) | Potency (CASKI) | Potency (Es-2) | Potency (HeLa) | Potency (Hek293T) | Potency (JEG-3) | Potency (OV90) | Potency (PA-1) | Potency (SKOV3) | Potency (Tov-21-G) | Potency (Tov112D)
